# Most compounds without a hit are left out; they make up all but 3.1% or so of the library.
# LGR2 antag = inhibitors of bursicon-induced LGR2 CRE-luciferase signal, primary screen, cell-based, HEK293, CRE-luciferase reporter, bursicon stimulation; inhibition, % at 9.99 µM; 0.35% of 380,000 active; Drosophila bursicon receptor LGR2 (rickets); bursicon-stimulated, 4 h;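 active means drop in luminescence signal, shown as inhibition above about 50% in the replicate tests, limit read from the data, passing the limit was not always enough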;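 further: agonist challenge used bursicon conditioned medium at about half maximal strength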
# PAX8 inh HTS = inhibitors of PAX8-driven TPO luciferase reporter, primary screen, RMG-I cells, single concentration. SteadyGlo, 24 h. inhibition, % at 12.6 µM. 1.2% of 360,000 active;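 active means mean replicate inhibition at least 60% with every replicate also reaching 60%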;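 further: luciferase light reporting Pax8 driven TPO promoter activity; plate controls were median of neutral control wells for no effect and mitoxantrone controls for full effect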
# LMP1 NFkB inh = EBV LMP1-driven NF-kappaB luciferase reporter inhibitors, primary screen, cell-based, luminescence, single point; LMP1-induced NF-kappaB luciferase reporter cells; inhibition, % at 12.5 µM; 0.69% of 350,000 active; in the data active means inhibition above about 41%;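 further: 0% = neutral control wells and 100% = reference inhibitor control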
# TROY NFkB inh = inhibitors of TROY-driven NF-kB signaling, primary screen, Q293 LMP1-TROYcd cells, NF-kB luciferase, uHTS; 0.98% of 360,000 active; AID 1347056, 2019; inhibition, % at 10 µM; Q293 LMP1-TROYcd NF-kB luciferase reporter, 4 h;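 active means compounds whose plate-normalised and pattern-corrected inhibition of the luciferase reporter signal at the single screening dose is 50% or more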
# EWS-Fli inh = EWS/Fli-driven NR0B1 reporter inhibitors, primary screen, A673 cells, NR0B1 luciferase, luminescence, MLPCN library; viability-normalised; inhibition, % at 12.6 µM; 0.67% of 350,000 active; AID 651661, 2012;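 active means mean inhibition of at least 50% after viability correction, with every replicate also passing that limit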;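 further: firefly luciferase signal divided by Alamar Blue viability fluorescence both relative to DMSO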
# TWEAK Fn14 block = inhibitors of TWEAK-Fn14 signaling, primary screen, luciferase reporter cells, uHTS | inhibition, % at 10 µM | TWEAK-stimulated Fn14 reporter cells, luciferase luminescence, 8 h | 2% of 360,000 active | AID 1159606, 2016; in the data active means inhibition above about 50%
# * marks the source's active call; other numbers are inactive results; u = inconclusive; x = not tested or not shown.
SMILES,LGR2 antag,PAX8 inh HTS,LMP1 NFkB inh,TROY NFkB inh,EWS-Fli inh,TWEAK Fn14 block
O=C(CCCc1ccccc1)NCCc1ccccc1,-31,-60,-13,-52,-4,-21
COc1cc2c(cc1OC)C(c1cc(Br)ccc1F)N(C(=O)CCl)CC2 (stereo unspecified),-18,-18,-10,-13,58*,29
C[C@H](CO)N1C[C@H](C)[C@@H](CN(C)C(=O)NC2CCCCC2)OCCCC[C@H](C)Oc2ccc(NC(=O)Nc3ccc(F)cc3)cc2C1=O,-3,52,x,x,5,x
Cc1ccccc1-c1cnc2c(c1)C(=O)N([C@@H](C)CO)C[C@H](C)[C@@H](CN(C)C(=O)c1ccccc1)O2,5,5,x,x,-11,x
O=C(C[C@@H]1C[C@@H]2c3cc(NC(=O)Nc4ccccc4F)ccc3O[C@@H]2[C@H](CO)O1)NCc1ccc(Oc2ccccc2)cc1,1,82*,x,x,-5,x
Cc1noc(C)c1S(=O)(=O)Nc1ccc2c(c1)C(=O)N([C@@H](C)CO)C[C@@H](C)[C@@H](CN(C)Cc1ccc(-c3ccccc3)cc1)O2,11,x,x,x,2,x
COCCn1c(C)cc(C2=NNC(=Nc3ccccc3F)SC2)c1C,x,x,64*,89*,x,105*
Cc1noc(C)c1S(=O)(=O)N(C)C[C@@H]1OCCCC[C@H](C)Oc2ccc(NS(=O)(=O)c3ccc(Cl)cc3)cc2C(=O)N([C@H](C)CO)C[C@@H]1C,2,87*,x,x,13,x
CC1CN(S(=O)(=O)c2ccc(C(=O)Nc3nc(-c4cc5ccccc5o4)cs3)cc2)CC(C)O1 (stereo unspecified),19,14,21,37,16,67*
CCS(=O)(=O)N[C@H]1CC[C@H](CC(=O)NCc2ccc(F)cc2)O[C@H]1CO,-10,-8,x,x,-3,x
CC(C)C#Cc1cnc2c(c1)C(=O)N([C@H](C)CO)C[C@H](C)[C@H](CN(C)C(=O)c1cnccn1)O2,0,x,x,x,-15,x
O=C(c1cccnc1)N1C[C@@H]2[C@H](c3ccccc31)[C@H](CO)N2C(=O)Nc1ccccc1F,12,-16,x,x,1,x
CC(=O)c1c(C)oc2c1C(=O)c1ccccc1C2=O,-4,10,4,28,x,24
CNc1ccc(C(=O)OCC(=O)NC(=O)NC2CCCCC2)cc1[N+](=O)[O-],-8,9,3,5,-4,-4
CCC(=O)N1CC2(C1)CN(C(=O)CC)[C@H](CO)c1[nH]c3cc(OC)ccc3c12,-19,x,x,x,-11,x
CN1CCN(C(=O)C[C@@H]2C[C@@H]3c4cc(NC(=O)NC5CCCC5)ccc4O[C@@H]3[C@@H](CO)O2)CC1,5,-1,x,x,0,x
COCCn1c(C)cc(C(=O)COC(=O)c2cncc(Br)c2)c1C,6,-146,4,1,-12,-36
CCc1cc2c(=O)c(-c3ccc4c(c3)OCCO4)coc2c(CN2CCCCC2C)c1O (stereo unspecified),-25,-9,-5,72*,-52,31
COc1ccc(/C=N/NC(=O)c2cc(-c3ccc4c(c3)OCO4)n[nH]2)cc1OC,-15,52,-17,-28,39,52*
CCN(CC)C(=O)[C@H]1C[C@H](CC(=O)NCc2cccc(C(F)(F)F)c2)C(=O)N2CCc3c([nH]c4ccc(Cl)cc34)[C@]12C,24,76*,-2,43,22,37
CC1CCc2c(sc3nc(C(C)(C)C)nc(N4CCN(C(=O)CCl)CC4)c23)C1 (stereo unspecified),x,22,-16,1,69*,2
Cc1ccc(-c2nn(-c3ccccc3)cc2CO)cc1,-39,-143,0,-38,-90,-3
CO[C@H]1CN(C)C(=O)c2cc(NC(=O)c3ccccc3)ccc2OC[C@H](C)N(C)C[C@@H]1C,-4,x,x,x,7,x
CC1(C(=O)NCCc2ccccc2)Cc2c(-c3ccc4c(c3)OCO4)ccnc2O1 (stereo unspecified),5,25,x,14,58*,-10
Cc1ccc(S(=O)(=O)Nc2ccc3c(c2)OCCO3)cc1C,26,-13,23,80*,30,87*
SMILES,LGR2 antag,PAX8 inh HTS,LMP1 NFkB inh,TROY NFkB inh,EWS-Fli inh,TWEAK Fn14 block
CCOc1ccccc1C1CC(=O)Nc2cc3c(cc21)OCCO3 (stereo unspecified),x,x,12,23,x,17
Cc1ccc(S(=O)(=O)Nc2ccc3c(c2)C(=O)N([C@H](C)CO)C[C@H](C)[C@H](CN(C)C(=O)NC2CCCCC2)OCCCC[C@H](C)O3)cc1,-2,11,x,x,1,x
C[C@@H]1CN([C@@H](C)CO)C(=O)c2cc(NC(=O)Nc3ccc(C(F)(F)F)cc3)ccc2O[C@@H](C)CCCCO[C@H]1CN(C)Cc1ccc(C(F)(F)F)cc1,9,u,x,x,-3,x
C[C@@H]1CN([C@@H](C)CO)C(=O)c2cc(/C=C/c3ccccc3)cnc2O[C@H]1CN(C)C(=O)C1CC1,6,x,x,x,-7,x
c1ccc(-c2nnsc2-c2ncc[nH]2)cc1,0,4,-8,-3,1,-4
CC(=O)/C=C/c1ccc2ccccc2n1,x,x,21,-7,x,64*
O=C(CN1CCN(C(=O)c2ccco2)CC1)Nc1ccc2c(c1)OCCO2,x,-10,13,53*,x,64*
COc1cc(NC(=S)NCc2ccc(S(N)(=O)=O)cc2)c(OC)cc1Cl,-5,11,-4,4,65*,17
C[C@H]1CN([C@@H](C)CO)S(=O)(=O)c2ccc(C#Cc3ccncc3)cc2O[C@H]1CN(C)C(=O)C1CCCCC1,-8,76*,x,x,6,x
CC(=O)N(C)C[C@H]1Oc2ncc(-c3ccccc3F)cc2C(=O)N([C@H](C)CO)C[C@@H]1C,6,x,x,x,-3,x
Cc1onc(C(=O)N2CCC(C(N)=O)CC2)c1-c1ccccc1Cl,x,-7,7,1,x,87*
CCCC(=O)Nc1ccc2c(c1)OC[C@@H](C)N(Cc1cccc(F)c1)C[C@@H](C)[C@H](OC)CN(C)C2=O,-9,3,x,x,5,x
CC(C)CCn1c(Sc2nc3ccccc3o2)nc2c1c(=O)[nH]c(=O)n2C,1,-103,57*,-29,x,67*
COc1ccc(Cc2c(-c3ccco3)nc3ccc(Cl)cn23)c(C)c1,-6,2,x,-2,10,30
O=C(c1ccccn1)N1C[C@@H]2[C@H](c3ccccc31)[C@H](CO)N2C(=O)c1ccccn1,-6,-3,x,x,-3,x
C[C@@H]1CN([C@@H](C)CO)C(=O)Cc2cc(NC(=O)Nc3ccc(F)cc3)ccc2O[C@H]1CN(C)Cc1ccc2c(c1)OCO2,17,68*,x,x,11,x
COc1ccccc1S(=O)(=O)N[C@@H]1CC[C@@H](CC(=O)N2CCOCC2)O[C@H]1CO,-8,-3,x,x,3,x
Cc1ccc(C)c(-c2cc(C(=O)Nc3cccnc3)c3ccccc3n2)c1,0,5,-6,-16,10,18

# Source: PubChem
